In PubChem BioAssay (EPA / NIEHS):
Inconclusive results are not listed. Calls of active or inactive are those of the source. How the source made its calls, unless noted: active means hit-call score of the fitted dose curve at least 0.9, where 1 is the maximum; inactive means score below 0.9.

Assays:
[1] = ATG_NFI_CIS: Attagene CIS-FACTORIAL HepG2 Assay for human Nuclear Factor I (NFI) (AID 2282989); conditions: HepG2 cis-regulatory reporter, NFI response element transcription; actives raise or lower the signal
How it was run: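 Multiplexed cis-reporter system in human HepG2 cells reports native TF activity as reporter mRNA induction 24 h post-dose. Fragments labelled with 6-FAM, HpaI-digested and resolved by capillary electrophoresis; activity fitted both directions versus DMSO.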

[2] = ATG_NF_kB_CIS: Attagene CIS-FACTORIAL HepG2 Assay for human Nuclear Factor Kappa B (NF-kB) (AID 2282991); conditions: HepG2 Attagene cis-factorial NF-kB reporter mRNA; actives raise or lower the signal
How it was run: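 Measures mRNA induction of an NF-kB-responsive cis-element reporter in HepG2 cells transfected with multiple reporter units, sampled 24 h post-dosing; quantified by fluorescence after RT-PCR and capillary electrophoresis, fitted for activation or inhibition against DMSO.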

[3] = ATG_NRF2_ARE_CIS: Attagene CIS-FACTORIAL HepG2 Assay for human Nuclear Factor Erythroid 2 Related Factor 2 (NFR2) response to Antioxidant Response Elements (ARE) (AID 2282992); conditions: HepG2 Attagene ARE/NRF2 reporter, transcription factor activity; actives raise or lower the signal;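 on AC50: reporter mRNA level measured by RT-PCR and capillary electrophoresis fluorescence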
How it was run: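 Multiplexed reporter mRNA profiling in HepG2 after a 24 h chemical exposure. Curves fitted in both directions relative to DMSO negative control.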

[4] = ATG_Oct_MLP_CIS: Attagene CIS-FACTORIAL HepG2 Assay for human Octamer-Binding Transcription Factor (Oct) (AID 2282993); conditions: HepG2 Attagene cis-factorial Oct reporter, mRNA; actives raise or lower the signal
How it was run: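 After 24 h compound exposure, transfected HepG2 cells were lysed for total RNA; reporter-specific cDNA was PCR-amplified, fluorescently labelled and sized by capillary electrophoresis. Bidirectional curve fitting used DMSO as baseline.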

[5] = target: Myc proto-oncogene protein (Homo sapiens) (UniProt P01106); assay: ATG_Myc_CIS: Attagene CIS-FACTORIAL HepG2 Assay for human Myelocytomatosis (Myc) Proto-Oncogene Transcription Factor (AID 2282990); conditions: HepG2, Attagene cis-reporter transcription factor activity; actives raise or lower the signal
Sequence of Myc proto-oncogene protein (Homo sapiens) (P01106 whole entry, looked up): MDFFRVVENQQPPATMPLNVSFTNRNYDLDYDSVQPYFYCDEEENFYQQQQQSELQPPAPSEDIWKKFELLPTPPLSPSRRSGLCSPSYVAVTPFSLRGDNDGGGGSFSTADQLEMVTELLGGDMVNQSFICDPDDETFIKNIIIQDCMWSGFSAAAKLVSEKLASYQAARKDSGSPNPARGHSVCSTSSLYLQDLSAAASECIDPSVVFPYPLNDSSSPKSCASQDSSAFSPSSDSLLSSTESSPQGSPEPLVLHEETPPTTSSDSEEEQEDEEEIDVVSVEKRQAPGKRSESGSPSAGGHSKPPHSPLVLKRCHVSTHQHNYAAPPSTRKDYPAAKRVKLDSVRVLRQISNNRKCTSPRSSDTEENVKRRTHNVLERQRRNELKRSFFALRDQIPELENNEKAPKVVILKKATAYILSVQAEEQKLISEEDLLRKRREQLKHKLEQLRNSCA
How it was run: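 HepG2 cells transiently transfected with multiple cis-promoter-driven reporter transcription units, so endogenous TF activity is read. After 24 h compound exposure, reporter mRNA was quantified by RT-PCR, 6-FAM labelling, HpaI digestion and capillary electrophoresis; bidirectional fit versus DMSO.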

[6] = target: human Peroxisome Proliferator-activated Receptor alpha (PPARa), PPARA (gene 5465) (UniProt Q07869); assay: ATG_PPARa_TRANS: Attagene TRANS-FACTORIAL HepG2 Assay for human Peroxisome Proliferator-activated Receptor alpha (PPARa) (AID 2283001; active means hit-call score of the fitted dose curve at least 0.9, where 1 is the maximum;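 on AC50: potency for gain of reporter signal over DMSO so agonist or activator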)
Sequence of human Peroxisome Proliferator-activated Receptor alpha (PPARa), PPARA (gene 5465) (Q07869 whole entry, looked up, the tested form may be a part): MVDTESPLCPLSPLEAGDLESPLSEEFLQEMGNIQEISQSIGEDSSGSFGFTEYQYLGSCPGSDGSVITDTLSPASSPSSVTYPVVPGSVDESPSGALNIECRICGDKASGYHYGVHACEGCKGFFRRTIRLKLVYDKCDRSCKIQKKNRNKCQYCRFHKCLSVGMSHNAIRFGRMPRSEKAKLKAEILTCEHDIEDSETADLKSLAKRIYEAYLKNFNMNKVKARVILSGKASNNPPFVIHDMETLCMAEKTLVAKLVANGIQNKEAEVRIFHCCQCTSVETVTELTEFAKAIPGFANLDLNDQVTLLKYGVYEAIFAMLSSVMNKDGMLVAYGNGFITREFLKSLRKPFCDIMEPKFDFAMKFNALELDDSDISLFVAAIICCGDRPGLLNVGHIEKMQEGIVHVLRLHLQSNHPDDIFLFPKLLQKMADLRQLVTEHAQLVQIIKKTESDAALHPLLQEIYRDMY
How it was run: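 HepG2 cells transiently transfected with multiplexed GAL4-UAS reporter units and chimeric NR-Gal4 constructs were dosed for 24 h. Reporter mRNA was measured by RT-PCR with fluorescent labelling and capillary electrophoresis; gain of signal fitted against DMSO.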

[7] = target: human Peroxisome Proliferator-activated Receptor delta (PPARd), PPARD (gene 5467) (UniProt Q03181); assay: ATG_PPARd_TRANS: Attagene TRANS-FACTORIAL HepG2 Assay for human Peroxisome Proliferator-activated Receptor delta (PPARd) (AID 2283002; active means hit-call score of the fitted dose curve at least 0.9, where 1 is the maximum)
Sequence of human Peroxisome Proliferator-activated Receptor delta (PPARd), PPARD (gene 5467) (Q03181 whole entry, looked up, the tested form may be a part): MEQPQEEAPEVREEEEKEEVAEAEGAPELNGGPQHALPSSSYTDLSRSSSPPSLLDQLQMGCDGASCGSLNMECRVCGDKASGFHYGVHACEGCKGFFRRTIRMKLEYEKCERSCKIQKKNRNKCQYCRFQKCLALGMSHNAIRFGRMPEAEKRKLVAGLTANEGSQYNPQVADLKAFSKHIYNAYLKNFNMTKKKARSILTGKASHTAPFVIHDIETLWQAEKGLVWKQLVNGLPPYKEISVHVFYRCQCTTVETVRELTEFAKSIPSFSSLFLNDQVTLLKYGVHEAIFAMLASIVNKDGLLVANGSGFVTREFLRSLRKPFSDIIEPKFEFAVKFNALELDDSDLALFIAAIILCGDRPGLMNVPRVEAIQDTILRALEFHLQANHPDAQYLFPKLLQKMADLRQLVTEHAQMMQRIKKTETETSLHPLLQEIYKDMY
How it was run: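 HepG2 cells transiently transfected with multiplexed GAL4-UAS reporter units and exogenous chimeric NR-Gal4 proteins; 24 h compound exposure. Reporter mRNA measured by RT-PCR, 6-FAM labelling, HpaI digestion and capillary electrophoresis; gain of signal versus DMSO.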

[8] = target: Nuclear receptor subfamily 1 group I member 2 (Homo sapiens) (UniProt O75469); assay: ATG_PXR_TRANS: Attagene TRANS-FACTORIAL HepG2 Assay for human Pregnane X Receptor (PXR) (AID 2283008; active means hit-call score of the fitted dose curve at least 0.9, where 1 is the maximum)
Sequence of Nuclear receptor subfamily 1 group I member 2 (Homo sapiens) (O75469 whole entry, looked up, the tested form may be a part): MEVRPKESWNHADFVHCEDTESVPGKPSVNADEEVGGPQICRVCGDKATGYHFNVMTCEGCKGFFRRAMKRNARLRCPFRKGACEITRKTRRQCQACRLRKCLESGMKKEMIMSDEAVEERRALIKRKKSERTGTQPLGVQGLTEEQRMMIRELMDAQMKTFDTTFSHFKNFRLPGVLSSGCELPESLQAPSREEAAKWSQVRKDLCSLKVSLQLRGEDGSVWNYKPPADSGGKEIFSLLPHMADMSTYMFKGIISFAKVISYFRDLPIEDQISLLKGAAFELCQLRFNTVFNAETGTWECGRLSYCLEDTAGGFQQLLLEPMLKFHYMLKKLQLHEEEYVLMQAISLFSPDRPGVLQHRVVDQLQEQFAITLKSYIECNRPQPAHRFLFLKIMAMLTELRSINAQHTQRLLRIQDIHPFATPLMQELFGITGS
How it was run: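 Measures mRNA induction of a GAL4-UAS-driven reporter in human HepG2 cells transiently expressing PXR fused to Gal4, following 24 h treatment. DMSO served as negative control and baseline.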

[9] = target: Cellular tumor antigen p53 (Homo sapiens) (UniProt P04637); assay: ATG_p53_CIS: Attagene CIS-FACTORIAL HepG2 Assay for human p53 Transcription Factor (AID 2282994); conditions: HepG2 p53 cis-element reporter, Attagene mRNA; actives raise or lower the signal
Sequence of Cellular tumor antigen p53 (Homo sapiens) (P04637 whole entry, looked up): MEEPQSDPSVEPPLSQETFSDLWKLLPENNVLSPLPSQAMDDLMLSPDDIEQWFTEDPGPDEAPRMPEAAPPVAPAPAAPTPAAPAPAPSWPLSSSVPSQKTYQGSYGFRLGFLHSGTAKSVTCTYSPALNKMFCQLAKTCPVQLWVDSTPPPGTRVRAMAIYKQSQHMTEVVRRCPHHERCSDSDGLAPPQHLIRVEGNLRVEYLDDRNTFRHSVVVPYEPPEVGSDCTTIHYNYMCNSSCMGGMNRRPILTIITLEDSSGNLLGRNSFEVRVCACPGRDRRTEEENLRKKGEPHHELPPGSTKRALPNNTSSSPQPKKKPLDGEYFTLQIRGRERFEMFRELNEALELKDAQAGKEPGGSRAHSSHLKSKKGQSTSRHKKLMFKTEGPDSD
How it was run: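 Multiplexed reporter mRNA assay in human HepG2 liver cells; cis-regulated units report endogenous factor activity. Values come from bidirectional curve fitting against DMSO negative control after 24 h treatment.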

[10] = target: Peroxisome proliferator-activated receptor gamma (Homo sapiens) (UniProt P37231); assay: ATG_PPARg_TRANS: Attagene TRANS-FACTORIAL HepG2 Assay for human Peroxisome Proliferator-activated Receptor-gamma (PPARg) (AID 2283007; active means hit-call score of the fitted dose curve at least 0.9, where 1 is the maximum)
Sequence of Peroxisome proliferator-activated receptor gamma (Homo sapiens) (P37231 whole entry, looked up, the tested form may be a part): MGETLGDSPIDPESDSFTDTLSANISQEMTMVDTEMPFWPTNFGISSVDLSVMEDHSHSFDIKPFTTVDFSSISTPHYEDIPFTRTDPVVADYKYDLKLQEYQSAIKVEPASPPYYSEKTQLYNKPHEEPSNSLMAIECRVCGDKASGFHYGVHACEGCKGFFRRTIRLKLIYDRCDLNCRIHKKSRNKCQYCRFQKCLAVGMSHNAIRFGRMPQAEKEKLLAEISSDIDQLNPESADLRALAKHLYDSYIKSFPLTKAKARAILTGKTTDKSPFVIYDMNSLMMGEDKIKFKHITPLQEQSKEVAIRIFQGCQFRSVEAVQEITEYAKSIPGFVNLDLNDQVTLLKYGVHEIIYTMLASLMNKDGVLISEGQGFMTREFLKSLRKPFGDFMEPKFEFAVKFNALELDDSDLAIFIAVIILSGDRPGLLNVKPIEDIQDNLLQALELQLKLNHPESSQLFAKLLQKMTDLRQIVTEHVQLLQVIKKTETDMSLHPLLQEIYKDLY
How it was run: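 Gain-of-signal endpoint relative to DMSO, derived from reporter mRNA levels quantified by RT-PCR and capillary electrophoresis. Cells were HepG2 transiently expressing a chimeric NR-Gal4 construct with GAL4-UAS reporters, exposed to chemicals for 24 h.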

[11] = target: human RAR-related Orphan Receptor beta (RORb), RORB (gene 6096) (UniProt Q92753); assay: ATG_RORb_TRANS: Attagene TRANS-FACTORIAL HepG2 Assay for human RAR-related Orphan Receptor beta (RORb) (AID 2283010; active means hit-call score of the fitted dose curve at least 0.9, where 1 is the maximum)
Sequence of human RAR-related Orphan Receptor beta (RORb), RORB (gene 6096) (Q92753 whole entry, looked up, the tested form may be a part): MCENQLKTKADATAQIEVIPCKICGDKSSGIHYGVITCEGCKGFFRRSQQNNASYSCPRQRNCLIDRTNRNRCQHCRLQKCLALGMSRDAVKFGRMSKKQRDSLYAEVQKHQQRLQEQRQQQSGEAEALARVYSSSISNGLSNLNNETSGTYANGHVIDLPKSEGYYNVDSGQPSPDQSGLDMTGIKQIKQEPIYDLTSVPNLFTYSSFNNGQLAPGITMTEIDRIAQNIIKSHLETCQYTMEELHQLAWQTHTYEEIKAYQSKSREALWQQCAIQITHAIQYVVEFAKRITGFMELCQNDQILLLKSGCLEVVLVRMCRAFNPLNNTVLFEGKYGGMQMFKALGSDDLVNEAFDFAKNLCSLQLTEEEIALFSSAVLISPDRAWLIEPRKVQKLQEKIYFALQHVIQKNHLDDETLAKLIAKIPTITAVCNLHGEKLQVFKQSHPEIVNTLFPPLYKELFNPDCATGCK
How it was run: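 HepG2 cells were transiently transfected with multiplexed GAL4-UAS reporter units expressing chimeric nuclear receptor–GAL4 proteins, then dosed for 24 h. Reporter mRNA was quantified by RT-PCR with fluorescent labelling and capillary electrophoresis; gain of signal was fitted relative to DMSO.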

[12] = target: human Retinoic Acid Receptor beta (RARb), RARB (gene 5915) (UniProt P10826); assay: ATG_RARb_TRANS: Attagene TRANS-FACTORIAL HepG2 Assay for human Retinoic Acid Receptor beta (AID 2283004; active means hit-call score of the fitted dose curve at least 0.9, where 1 is the maximum)
Sequence of human Retinoic Acid Receptor beta (RARb), RARB (gene 5915) (P10826 whole entry, looked up, the tested form may be a part): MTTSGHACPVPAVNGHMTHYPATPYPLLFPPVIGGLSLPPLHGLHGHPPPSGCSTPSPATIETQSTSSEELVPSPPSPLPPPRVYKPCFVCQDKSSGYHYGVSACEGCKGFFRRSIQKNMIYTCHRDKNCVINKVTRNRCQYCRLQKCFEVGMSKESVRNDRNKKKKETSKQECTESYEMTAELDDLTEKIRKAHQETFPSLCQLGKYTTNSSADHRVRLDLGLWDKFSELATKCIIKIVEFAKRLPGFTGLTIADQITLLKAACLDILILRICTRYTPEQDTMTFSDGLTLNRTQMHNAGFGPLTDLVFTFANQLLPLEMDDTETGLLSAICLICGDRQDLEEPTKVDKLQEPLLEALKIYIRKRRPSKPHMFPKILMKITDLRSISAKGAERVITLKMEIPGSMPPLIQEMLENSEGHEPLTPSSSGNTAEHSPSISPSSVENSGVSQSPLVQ
How it was run: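 HepG2 cells transiently transfected with multiplexed GAL4-UAS reporter units expressing chimeric NR–Gal4 fusions; 24 h compound exposure. Reporter mRNA quantified by RT-PCR, 6-FAM labelling, HpaI digestion and capillary electrophoresis; gain-of-signal fitted against DMSO baseline.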

[13] = target: Retinoic acid receptor alpha (Homo sapiens) (UniProt P10276); assay: ATG_RARa_TRANS: Attagene TRANS-FACTORIAL HepG2 Assay for human Retinoic Acid Receptor alpha (RARa) (AID 2283005; active means hit-call score of the fitted dose curve at least 0.9, where 1 is the maximum)
Sequence of Retinoic acid receptor alpha (Homo sapiens) (P10276 whole entry, looked up, the tested form may be a part): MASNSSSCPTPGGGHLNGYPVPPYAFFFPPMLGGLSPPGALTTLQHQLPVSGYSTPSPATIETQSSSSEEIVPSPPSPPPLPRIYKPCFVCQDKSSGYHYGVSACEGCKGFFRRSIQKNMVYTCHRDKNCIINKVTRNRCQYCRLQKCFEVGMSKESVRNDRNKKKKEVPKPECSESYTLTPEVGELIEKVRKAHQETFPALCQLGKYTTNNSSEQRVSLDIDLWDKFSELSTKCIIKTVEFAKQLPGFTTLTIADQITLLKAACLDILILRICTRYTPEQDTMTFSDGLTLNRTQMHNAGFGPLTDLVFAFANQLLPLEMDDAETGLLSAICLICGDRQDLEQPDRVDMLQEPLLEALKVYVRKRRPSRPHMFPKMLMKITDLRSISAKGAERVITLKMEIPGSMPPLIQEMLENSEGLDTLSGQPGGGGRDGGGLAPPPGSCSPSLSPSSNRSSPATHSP
How it was run: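 HepG2 cells transiently transfected with multiple reporter units expressing chimeric RARα-GAL4 fusion, with GAL4-UAS-driven reporters. After 24 h compound exposure, reporter mRNA induction quantified by RT-PCR and capillary electrophoresis with fluorescent labeling; gain-of-signal fitted relative to DMSO control.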

[14] = target: human Retinoic Acid Receptor gamma (RARg), RARG (gene 5916) (UniProt P13631); assay: ATG_RARg_TRANS: Attagene TRANS-FACTORIAL HepG2 Assay for human Retinoic Acid Receptor gamma (RARg) (AID 2283009; active means hit-call score of the fitted dose curve at least 0.9, where 1 is the maximum)
Sequence of human Retinoic Acid Receptor gamma (RARg), RARG (gene 5916) (P13631 whole entry, looked up, the tested form may be a part): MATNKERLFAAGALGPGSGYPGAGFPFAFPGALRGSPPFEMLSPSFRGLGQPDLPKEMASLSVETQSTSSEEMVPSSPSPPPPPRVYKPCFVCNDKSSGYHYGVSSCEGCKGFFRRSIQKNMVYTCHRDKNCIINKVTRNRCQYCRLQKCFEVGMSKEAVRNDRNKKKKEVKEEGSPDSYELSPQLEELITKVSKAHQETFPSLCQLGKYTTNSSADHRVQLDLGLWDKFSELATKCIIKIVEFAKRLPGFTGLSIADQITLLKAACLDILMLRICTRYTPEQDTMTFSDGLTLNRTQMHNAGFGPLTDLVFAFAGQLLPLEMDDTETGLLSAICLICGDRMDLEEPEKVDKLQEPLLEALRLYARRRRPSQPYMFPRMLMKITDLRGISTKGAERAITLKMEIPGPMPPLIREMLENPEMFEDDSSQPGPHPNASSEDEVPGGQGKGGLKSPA
How it was run: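 HepG2 cells transiently transfected with multiplexed reporter units expressing chimeric RARg-GAL4 and GAL4-UAS-driven reporters; 24 h compound exposure. Reporter mRNA quantified by RT-PCR with fluorescent labelling and capillary electrophoresis; gain-of-signal fitted relative to DMSO baseline.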

Measured: AC50

Cc1ccc(C(=O)O)o1
inactive: [1] | [2] | [3] | [4]

Cc1cccc(Nc2ccccc2C(=O)O)c1C
inactive: [1] | [5] | [4] | [8]
active: [3] 100 µM | [6] 14.5 µM | [7] 77.8 µM

CNCCO
inactive: [1] | [5] | [3] | [4] | [9] | [10] | [8]

CCCOCC(C)O (stereo not given)
inactive: [1] | [5] | [3] | [7] | [8] | [11]

COC(=O)OC
inactive: [1] | [5] | [3] | [4] | [9] | [7] | [8]

CCOc1ccccc1OCC
inactive: [1] | [5] | [3] | [4] | [9] | [7] | [10] | [8]

CCCCOCCOCCOCCOCCO
inactive: [1] | [5] | [3] | [4] | [6] | [7] | [11]

S=C(S)NCCNC(=S)S
inactive: [1] | [5] | [3] | [6] | [10]

OCCN1CCNCC1
inactive: [1] | [5] | [3] | [4] | [9] | [7] | [11]

CCCC[n+]1ccccc1
not listed: [2] | [7] | [9] | [10]
inactive: all other assays above

O=Cc1ccc(F)cc1
not listed: [2] | [6] | [12] | [13] | [14]
inactive: all other assays above

Cc1cccc(C)c1[N+](=O)[O-]
not listed: [2] | [6] | [7] | [9] | [10]
inactive: all other assays above

CC(C)(CO)[N+](=O)[O-]
inactive: [1] | [5] | [3] | [4] | [10] | [8] | [11]

O=C1C(c2[nH]c3ccc(S(=O)(=O)O)cc3c2O)=Nc2ccc(S(=O)(=O)O)cc21
inactive: [1] | [5] | [3] | [4] | [9] | [8]

OCCCCCO
inactive: [1] | [5] | [3] | [4] | [9] | [7] | [8]

Clc1sc(Cl)c(Cl)c1Cl
inactive: [1] | [5] | [3] | [4] | [6] | [7] | [8]

COc1ccc(OC)c(OC)c1
inactive: [1] | [5] | [3] | [4] | [9] | [6] | [8]
